Measurements: PubChem BioAssay (NCI)
Compounds without any hit were thinned out: in the full panel of roughly 83,000, 20% have a hit.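 48-hour exposure, single concentration, 96-well plates; percent growth endpoint where 0 means no net growth. Active: below 10.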 Unmarked numbers belong to inactive results. Active and inactive are the calls of the source.

test system: KM12 colon; assay: NCI-60 one-dose screen, 48 h (100 = growth as untreated, 0 = no growth, -100 = all killed); conditions: 10 µM
Experimental: Growth inhibition of the KM12 human tumor cell line is measured as a screen for anti-cancer activity. Cells are grown in 96 well plates and exposed to the test compound for 48 hours. Compounds are tested at a single concentration, which is 10^-5 M for most compounds. The reported endpoint is percent growth (GI% or GIPRCNT), where numbers from 0 - 100% represent growth inhibition, and numbers from -100% - 0 represent cell death. For example, a value of 40 represents 60% growth inhibition. A value of 0 means no net growth occurred over the course of the experiment. A value of -40 indicates 40% of cells at the beginning of the experiment died by the end of the experiment. A value of -100 means all cells are dead at the end of the experiment.
NCI-60 Human Tumor Cell Lines Screen was performed using the standard one-dose NCI protocol, which is described in more detail at https://dtp.cancer.gov/discovery_development/nci-60/default.htm.
Compounds with GIPRCNT values below 10 were considered active. Activity score was based on GIPRCNT using the following formula: […]
Score is 0 for GIPRCNT values of 100 or above, 50 for GIPRCNT values of 0, and 100 for GIPRCNT values of -100.

Q: Which growth does the source give for `COc1ccc(-c2nc(S(=O)(=O)c3ccccc3)c(S(C)(=O)=O)o2)cc1` here?
A: 66%

Q: How did the growth turn out when `CN(C(=O)c1ccc(C(C)(C)C)cc1)c1sc2c(c1C#N)CCC(=O)C2` was run?
A: -6.74% (active)

Q: For `Cc1ccc(-c2nc3ccc(C(=O)N=Nc4c(O)[nH]c5ccc(Cl)cc45)cc3[nH]2)cc1`, which growth is on record?
A: 4.98% (active)

Q: With `CC[C@@]1(O)C(=O)OCc2c1cc1n(c2=O)Cc2c-1nc1cc(F)c(C)c3c1c2[C@@H](N)CC3` as the compound, how does the growth read?
A: 3.85% (active)

Q: `COc1cc(/C=C/C(=O)c2ccc(NC(=O)CSc3nnc(-c4c[nH]c5ccccc45)n3-c3ccccc3)cc2)cc(OC)c1OC` was tested. Which growth did it give?
A: 48.8%

Q: For `CC1(C)CC[C@]2(C(=O)Nc3ccccc3)CC[C@]3(C)C(=CC[C@@H]4[C@@]5(C)CC[C@H](N)C(C)(C)[C@@H]5CC[C@]43C)[C@H]2C1`, which growth is on record?
A: 36.1%

Q: For `COc1ccc(-c2cc(-c3cc(C(=O)c4ccc(Br)cc4)n4ccc(C)cc34)nc(N)c2C#N)cc1`, which growth is on record?
A: 82.1%

Q: For `CS(=O)(=O)Nc1ccc(-c2ccc3c(c2)ncn3-c2ccc(NC(=O)Nc3ccc(Cl)c(C(F)(F)F)c3)cc2)cc1`, which growth is on record?
A: -57.8% (active)

Q: Which growth does the source give for `O=C(c1ccc(O)cc1)C1[C@H](c2ccccc2Br)[C@@H](c2ccccc2)NC12C(=O)Nc1ccc(Cl)cc12` (stereo not given in full) here?
A: -20.7% (active)

Q: With `O=c1[nH]c2ccccc2cc1CSc1ccc(Nc2nccc(-c3ccc4ccccc4c3)n2)cc1` as the compound, how does the growth read?
A: 50.2%

Q: Which growth does the source give for `O=c1nc(-c2ccccc2)cc(-c2cc3ccccc3nc2Cl)[nH]1` here?
A: -15.4% (active)

Q: With `COC[C@@H](CC(C)C)N=C1N/C(=C\c2ccc3ncsc3c2)C(=O)N1C` as the compound, how does the growth read?
A: 9.52% (active)

Q: Which growth does the source give for `C=C(C)[C@@H]1CC[C@]2(C(=O)OC)CC[C@]3(C)[C@H](CC[C@@H]4[C@@]5(C)CC[C@H](N)C(C)(C)[C@@H]5CC[C@]43C)[C@@H]12` here?
A: -82.3% (active)

Q: With `Cc1nc(Nc2nc(C)c3ccc(OCCN4CCOCC4)cc3n2)[nH]c(=O)c1C` as the compound, how does the growth read?
A: 6.49% (active)

Q: For `C=CC(=O)Nc1ccc(C(=O)/C=C/c2ccc(N(C)CCF)cc2)c(O)c1`, which growth is on record?
A: -82.6% (active)

Q: How did the growth turn out when `CC(=O)NNc1ccc2nnc(-c3ccc(Br)cc3)n2n1` was run?
A: 105%

Q: How did the growth turn out when `C=C(C)[C@@H]1CC[C@]2(COP(=O)(OCC)OCC)CC[C@]3(C)[C@H](CC[C@@H]4[C@@](C)(CCCN)[C@H](C(=C)C)CC[C@]43C)[C@@H]12` was run?
A: 16.8%

Q: Which growth does the source give for `CC(=O)OC[C@@]1(C)C2CC[C@]3(C)C(CC=C4C5CC(C)(C)CC[C@]5(C(=O)Nc5ccccc5)CC[C@]43C)[C@@]2(C)C[C@@H](OC(C)=O)[C@@H]1OC(C)=O` (stereo not given in full) here?
A: 49%

Q: `O=C(CNc1nc(-c2ccccc2)cs1)Nc1ccc([N+](=O)[O-])cc1` was tested. Which growth did it give?
A: 36.7%

Q: With `CN(C)c1ccc(/C=C/C(=O)c2ccc(NC(=O)CN3C(=O)NC(C)(c4ccccc4)C3=O)cc2)cc1` (stereo not given) as the compound, how does the growth read?
A: 23.7%

Q: Which growth does the source give for `O=C(Cn1cc(CSc2nnc3oc4ccccc4n23)nn1)Nc1ccc(Br)cc1` here?
A: 85.7%

Q: `CCCCSc1nc(Nc2ccc(/C(C)=N/NC(N)=S)cc2)c(C#N)c(-c2ccc(OC)cc2)n1` was tested. Which growth did it give?
A: 79.3%

Q: `COc1ccc2ncc(C#Cc3cncc(C(=O)Nc4ccc(CN5CCN(C)CC5)c(C(F)(F)F)c4)c3)n2n1` was tested. Which growth did it give?
A: -95% (active)

Q: How did the growth turn out when `N#Cc1ccc(-c2nn(-c3ccc(C(=O)O)cc3)cc2CNc2cc(Cl)cc(C(F)(F)F)c2)cc1` was run?
A: 4.92% (active)

Q: `COC1=C[C@@]23CCC(=O)N2CCc2cc4c(cc2[C@H]3[C@H]1OC(=O)C(C)(C)O)OCO4` was tested. Which growth did it give?
A: 101%

Q: How did the growth turn out when `COc1cc2c(c(OC)c1OC)C(=O)CC(c1cccc(NC(=O)c3cccc(N)c3)c1)O2` (stereo not given) was run?
A: 72.2%

Q: Which growth does the source give for `COc1ccc(-c2ccc(/C=N/NC(=O)c3[nH]c4ccc(Br)cc4c3-c3ccccc3)s2)cc1` here?
A: 85.5%

Q: `CSc1nc(-c2cccc(C)c2)c2cc(-c3ccccc3)n(C)c2n1` was tested. Which growth did it give?
A: 6.5% (active)

Q: For `COc1ccc2nc(Cl)c(-c3cc(-c4ccccc4)nc(=O)[nH]3)cc2c1`, which growth is on record?
A: 18.3%

Q: With `Cc1ccc2nc3c(nc2c1)c1cc(I)ccc1n3CCN(C)C` as the compound, how does the growth read?
A: 21.1%

Q: `Cc1ccc2nc(-c3ccc(-c4nnc(SCC(=O)Nc5ccc(Br)cc5)o4)cc3)[nH]c2c1` was tested. Which growth did it give?
A: 70.4%

Q: For `O=C1Nc2ccc(Cl)cc2/C1=C/c1cccc(OCc2ccccn2)c1`, which growth is on record?
A: -32.3% (active)

Q: Which growth does the source give for `O=c1c2ccccc2nc(COc2ccccc2)n1/N=C/c1ccc(F)cc1` here?
A: 93.5%

Q: For `O=C(NC(=S)N1CCN(c2ncnc3c2cnn3-c2ccccc2)CC1)c1ccc(Cl)cc1`, which growth is on record?
A: 87.3%

Q: For `Cc1ccc(-c2nc3ccc(C(=O)N=Nc4c(O)[nH]c5ccc([N+](=O)[O-])cc45)cc3[nH]2)cc1`, which growth is on record?
A: 104%

Q: Which growth does the source give for `C=C1CCC2C3(C)COC(c4ccccc4F)OC3CCC2(C)C1C/C=C1/C(=O)OCC1O` (stereo not given) here?
A: -82.3% (active)

Q: How did the growth turn out when `COc1ccc(NC(=O)CSc2nnc(-c3ccc4nc(-c5ccc(Cl)cc5)[nH]c4c3)o2)cc1` was run?
A: 60.4%

Q: `O=C(Nc1cccc(C(F)(F)F)c1)c1cncc(C#Cc2cnc3ccc(N4CCOCC4)nn23)c1` was tested. Which growth did it give?
A: -24.1% (active)

Q: Which growth does the source give for `Cc1ccc(-c2cc(C(=O)N=Nc3c(O)[nH]c4ccccc34)c3ccccc3n2)cc1` here?
A: 23.9%

Q: Which growth does the source give for `COc1ccc(CN2[C@@H](C(=O)NCc3ccc(C(=O)NO)cc3)Cc3c([nH]c4ccccc34)[C@@H]2C2CC2)cc1` here?
A: 20.3%
